Shiga toxin inh: inhibitors of Shiga toxin in Vero cells | inhibition, % at 38.7 µM | Vero cells, Shiga toxin protein synthesis inhibition reporter | 290,000 tested, 9.2% active | AID 2315; in the data active = inhibition mostly above about 28%, no sharp cut-off; inactive = mostly below about 43%; note: 0% is about no effect
Pf growth 96h: P. falciparum growth inhibition at 96 hours | P. falciparum luciferase reporter growth, 96 h | Potency, µM (highest dose often 28.7 µM), inactives show at the top dose activity change, negative = inhibition, actives largely listed as inhibitors | 320,000 tested, 6.9% active; note: potency is the fitted concentration of half-maximal effect; % is set by controls: 0 for no effect and ±100 for the full control effect
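P. falciparum expressing integrated firefly luciferase grown in erythrocytes (2% hematocrit, 0.05% parasitemia final) with compounds for 96 hours at 37 C, 5% CO2. Growth inhibition read as loss of luminescence after adding luciferase detection reagent.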
NS1 function inh: inhibitors of influenza NS1 protein function. Potency, µM (top dose mostly 46.1 µM), without a hit: at the top dose activity, positive = more growth. 270,000 tested, 0.4% active; calls by dose curve; note: potency is the fitted concentration of half-maximal effect; actives are rising curves; nearly all actives have a fitted effect of over 50% in size
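In this qHTS, NS1 from influenza A is expressed in budding yeast, where it slows growth. Cells are switched from glucose to 2% galactose medium (pH 6.0, -URA), treated with compound, and growth recovery is read at OD600.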
CHX counter: affects cycloheximide protein synthesis inhibition readout, counter-screen; cell reporter, cycloheximide protein synthesis inhibition counterscreen; max response, %; 300,000 tested, 12% active; in the data active = max response mostly above about 13%, no sharp cut-off; inactive = mostly below about 14%; note: read at 38.3 µM for the half of the compounds with a filed dose; 0% is about no effect
Pf growth 48h: inhibits P. falciparum growth in the first generation, 48 h. 310,000 tested, 5.9% active. Potency, µM (highest dose often 28.7 µM), for the others: at the highest dose activity change, negative = inhibition, actives largely listed as inhibitors. P. falciparum luciferase growth in erythrocytes, 48 h. AID 504832; note: potency is the fitted concentration of half-maximal effect; % is set by controls: 0 for no effect and ±100 for the full control effect
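First compound was added to culture medium, then infected red cells at 0.1% parasitemia and 2% hematocrit (final). After incubation at 37 C under 5% CO2, luciferase detection reagent was dispensed and light output recorded.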
Active calls of the source: *. Compounds with a hit are over-represented: about 21% of the library has one in this group of screens. Unless noted, calls come from the whole dose curve; as a rule, active = well fitted inhibition curve with a large enough effect; inconclusive = small, poorly fitted or top-dose-only effect, or another doubt; inactive = no such curve, though single readings can be large or run the other way.

What do the screens show for `O=C1CC(c2ccccc2Cl)=NN(c2ncnc3ccccc23)C1=O`?
Shiga toxin inh: 93.7*; Pf growth 96h: -22.8%; CHX counter: 40.9*; Pf growth 48h: 0.4%

Results for O=C(/C=C/c1c(F)cccc1Cl)c1ccc(F)cc1 ?
Shiga toxin inh: 131.9*; Pf growth 96h: 78.0%; NS1 function inh: -6.1%; CHX counter: 34.7*; Pf growth 48h: inconclusive

Results for COC(=O)c1ccc(CN2CCN(C3CCCC3)C(CCO)C2)cc1 (configuration not stated) ?
Shiga toxin inh: -3.6; Pf growth 96h: 13.1%; NS1 function inh: -1.1%; CHX counter: -2.1; Pf growth 48h: -10.3%

What do the screens show for `CCN(CC)C(=O)CSc1nc2cc3c(cc2c(=O)n1CCCC(=O)NCc1ccc(OC)cc1)OCO3`?
Shiga toxin inh: 11.6; Pf growth 96h: -13.1%; CHX counter: -2.5; Pf growth 48h: -28.4%

What do the screens show for `COc1ccccc1OCC(=O)N(Cc1nc(-c2ccc(Cl)cc2)no1)C(C)C`?
Shiga toxin inh: 19.2; Pf growth 96h: 4.15µM*; NS1 function inh: -53.1%; CHX counter: -2.3

How did Brc1ccccc1-n1nnc(-c2ccnc3ccccc23)n1 do in these assays?
Shiga toxin inh: 22.1; Pf growth 96h: inconclusive; NS1 function inh: -2.8%; CHX counter: 18.8*; Pf growth 48h: -24.2%

How did O=C(OC(C(=O)NCc1ccc2c(c1)OCO2)c1ccc(Cl)cc1)c1ccco1 (configuration not stated) do in these assays?
Shiga toxin inh: -10.6; Pf growth 96h: -18.8%; NS1 function inh: -39.6%; CHX counter: -4.7; Pf growth 48h: 20.6%

How did CCN(CC)S(=O)(=O)c1ccc(Nc2cc(C)nc3ncnn23)cc1 do in these assays?
Shiga toxin inh: 36.1; Pf growth 96h: inconclusive; NS1 function inh: -1.9%; CHX counter: -1.4; Pf growth 48h: 14.7µM*

How did O=C(NCc1ccccc1)c1cccnc1 do in these assays?
Shiga toxin inh: -8.9; Pf growth 96h: -2.7%; NS1 function inh: 2.5%; CHX counter: 1.0; Pf growth 48h: 10.2%

What do the screens show for `Cc1cc(/C(N)=N/OC(=O)c2cccc(Cl)c2)no1`?
Shiga toxin inh: 111.3*; Pf growth 96h: 161.3%; NS1 function inh: -2.8%; CHX counter: 58.9*; Pf growth 48h: 136.6%

Results for CCOc1ccc(CN2CCC(n3nccc3NC(=O)c3ccccc3OC)CC2)cc1 ?
Shiga toxin inh: 26.5; Pf growth 96h: inconclusive; NS1 function inh: -4.9%; CHX counter: 9.5; Pf growth 48h: -6.0%

Results for CC(C)[C@H](NC(=O)c1ccccc1Cl)C(=O)Nc1nc(-c2ccccn2)cs1 ?
Shiga toxin inh: 41.3; Pf growth 96h: inconclusive; NS1 function inh: -38.4%; CHX counter: 7.7; Pf growth 48h: 9.28µM*

How did Cc1cc(=O)n2c(n1)NC(Nc1cccc(C)c1C)=NC2c1ccccc1 (configuration not stated) do in these assays?
Shiga toxin inh: 16.9; Pf growth 96h: 19.5%; NS1 function inh: -1.0%; CHX counter: -1.7; Pf growth 48h: -4.6%

Results for Cc1ccc(CN2C(=O)CCC2C(=O)NCc2ccccc2Cl)cc1 (configuration not stated) ?
Shiga toxin inh: 21.0; Pf growth 96h: inconclusive; CHX counter: 3.6; Pf growth 48h: -6.5%

What do the screens show for `Cc1ccc(NC(=O)C(=O)c2c(-c3ccccc3)cc3ccccn23)cc1S(=O)(=O)N1CCOCC1`?
Shiga toxin inh: 14.2; NS1 function inh: inconclusive; CHX counter: -3.7; Pf growth 48h: 9.28µM*

How did Cc1ccc(NC2CCCN(C(=O)CCC3=NNC(=O)CC3)C2)cc1C (configuration not stated) do in these assays?
Shiga toxin inh: -11.3; Pf growth 96h: 8.28µM*; NS1 function inh: 15.6%; CHX counter: 1.0; Pf growth 48h: 7.8%

Results for Cc1ccccc1-n1cc(C(=O)c2cc(Cl)ccc2O)cc(C#N)c1=O ?
Shiga toxin inh: -7.3; Pf growth 96h: 2.62µM*; NS1 function inh: -23.5%; CHX counter: -3.2; Pf growth 48h: 5.22µM*

What do the screens show for `Cc1[nH]c2ccccc2c1C(=O)C(=O)NCCc1c[nH]c2ccccc12`?
Shiga toxin inh: -5.2; Pf growth 96h: inconclusive; NS1 function inh: 18.3%; CHX counter: -3.9; Pf growth 48h: -9.6%

Results for CC(/C=N/NC(=O)Cn1nnc(N)n1)=C\c1ccc(C(C)C)cc1 ?
Shiga toxin inh: 76.9*; Pf growth 96h: 30.6%; NS1 function inh: 1.1%; CHX counter: 24.3*; Pf growth 48h: 2.4%

Results for COc1cccc(C(C(=O)NC2CCCC2)N(C(=O)c2ccco2)c2ccccc2F)c1OC (configuration not stated) ?
Shiga toxin inh: 4.9; Pf growth 96h: 30.7%; NS1 function inh: 6.9%; CHX counter: -2.0; Pf growth 48h: 8.28µM*

How did COc1ccc(/C=N/NC(=O)c2ccc(CSc3nncn3C)cc2)cc1OC do in these assays?
Shiga toxin inh: -3.8; Pf growth 96h: inconclusive; CHX counter: -1.2; Pf growth 48h: inconclusive

What do the screens show for `CCOc1cc(/C=N/NC(=O)c2cc(C)n(-c3ccc(F)cc3)c2C)ccc1O`?
Shiga toxin inh: 87.3*; Pf growth 96h: -27.0%; NS1 function inh: 6.9%; CHX counter: 22.4*; Pf growth 48h: 0.0%

How did CC(NS(=O)(=O)c1ccc(Cl)cc1)C(=O)NCCC1=CCCCC1 (configuration not stated) do in these assays?
Shiga toxin inh: -13.2; Pf growth 96h: inconclusive; NS1 function inh: 1.0%; CHX counter: -2.6; Pf growth 48h: 8.6%

How did COC(=O)c1ccc(CNC(=O)COC(=O)COc2ccc(OC)cc2)cc1 do in these assays?
Shiga toxin inh: 19.1; Pf growth 96h: 132.8%; NS1 function inh: 2.9%; CHX counter: -6.1; Pf growth 48h: -7.0%

What do the screens show for `Cc1cccc(OCC(=O)Nc2ccc3c(c2)OCCO3)c1`?
Shiga toxin inh: 111.4*; Pf growth 96h: 2.5%; NS1 function inh: -37.4%; CHX counter: 61.8*; Pf growth 48h: 151.1%

How did COC(=O)C1(Cc2ccccc2)NC(c2ccccc2C)C2C(=O)N(c3ccc4c(c3)OCO4)C(=O)C21 (configuration not stated) do in these assays?
Shiga toxin inh: 3.2; Pf growth 96h: 22.7%; NS1 function inh: 21.2%; CHX counter: -0.9; Pf growth 48h: 11.7µM*

Results for COC(=O)c1ccc(N2CCN(c3ccccc3)CC2)nc1 ?
Shiga toxin inh: 45.1*; Pf growth 96h: 159.1%; NS1 function inh: -11.3%; CHX counter: 24.9*; Pf growth 48h: 133.5%

How did Cc1cccn2c(=O)c3cc(C#N)c(=NC(=O)c4ccncc4)n(CCCOC(C)C)c3nc12 do in these assays?
Shiga toxin inh: -2.4; Pf growth 96h: 6.57µM*; NS1 function inh: 17.8%; CHX counter: -3.9; Pf growth 48h: 4.15µM*

Results for CCCN(CCC)C(=O)CC(c1ccccc1)c1ccc(C)cc1O (configuration not stated) ?
Shiga toxin inh: 9.7; Pf growth 96h: inconclusive; NS1 function inh: -5.6%; CHX counter: 10.4

What do the screens show for `COCCn1c(=O)[nH]c2cc(C(=O)N3CCN(c4ccc(OC)cc4)CC3)ccc2c1=O`?
Shiga toxin inh: -7.4; Pf growth 96h: 46.9%; NS1 function inh: -4.9%; CHX counter: -2.1; Pf growth 48h: -1.8%

What do the screens show for `CCOC(=O)c1ccc(NC(=O)c2ccccc2)cc1`?
Shiga toxin inh: 81.4*; NS1 function inh: -73.0%; CHX counter: 48.7*; Pf growth 48h: 17.0%

Results for O=C(CSc1nnc2ccc(-c3ccc(F)cc3)nn12)N1CCOCC1 ?
Pf growth 96h: 10.6%; Pf growth 48h: 34.9%

High-throughput results (PubChem)
